Most compounds without a hit are left out; they make up all but 2.7% or so of the library.
FBPA coupling cs: coupling enzyme interference in Giardia aldolase counter-screen | coupling enzyme system counterscreen, AmpLite Red fluorescence | activity change, negative = inhibition, % at 58.2 µM, hits read low | 0.67% of 290,000 active; in the data active means activity change below about -30%
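Compounds tested against the coupling enzymes alone at 57.5 uM final; readout was AmpLite Red fluorescence (525/598 nm) after 20 min at RT.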
Tau FP inhib: inhibitors of human tau fibril formation; 0.39% of 280,000 active; Potency, µM (titrated, usually from 57.7 µM), most hits filed as inhibitors; K18 P301L tau heparin fibrillization, Alexa594 FP, 6 h; AID 1468; active means well fitted curve in the direction sought with a large enough effect; inconclusive means small, poorly fitted or top-dose-only effect, or another doubt; inactive means no such curve, though single readings can be large; an effect the other way counts as inactive or inconclusive; further: nearly all actives have a fitted effect of over 55% in size
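FP of Alexa 594-tau after heparin (20 uM) induction. Substrate: human K18 P301L, 15 uM unlabeled, 0.24 uM labeled. Buffer 100 mM sodium acetate pH 7. 6 hr, 37 C.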
Tau ThT inhib: inhibitors of human tau fibril formation, thioflavin T binding; recombinant tau K18 P301L, heparin-induced fibrillization, ThT fluorescence; Potency, µM (series often up to 57.4 µM), usual class: inhibitors; 2.1% of 270,000 active; active means well fitted curve in the direction sought with a large enough effect; inconclusive means small, poorly fitted or top-dose-only effect, or another doubt; inactive means no such curve, though single readings can be large; an effect the other way counts as inactive or inconclusive; further: nearly all actives have a fitted effect of over 55% in size
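In this qHTS, human K18 P301L tau is incubated with compound and heparin for 6 hr at 37 C, and Thioflavin T fluorescence then reports fibril load.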
Tau fluor cs: counter-screen for tau fibril formation inhibitors; AID 1463; 0.93% of 280,000 active; Potency, µM (doses to about 57.7 µM); tau K18 P301L Alexa594 fluorescence, heparin fibrillization; active means well fitted curve in the direction sought with a large enough effect; inconclusive means small, poorly fitted or top-dose-only effect, or another doubt; inactive means no such curve, though single readings can be large; an effect the other way counts as inactive or inconclusive; further: nearly all actives have a fitted effect of over 55% in size
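Human K18 P301L tau (15 uM unlabeled plus 0.24 uM Alexa 594-labeled, final) in 100 mM sodium acetate pH 7 was mixed with compound and 20 uM heparin and incubated 6 hr at 37 C.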
Tau fibril TEM: Inhibits tau K18 fibrillization by TEM grading; shares compounds with Tau ThT inhib; recombinant tau K18 P301L fibrillization, TEM grading; stronger effect = higher value; fibril grade (0 = clumped fibrils, 4 = only tiny pieces) (test concentration not listed); 70% of 45 active; AID 1719;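 active means compounds whose electron micrographs showed tau fibrils broken into shorter filaments or fragments, graded high on fibril breakup; inconclusive means micrographs gave an unclear fibril picture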
tau fibril sed: inhibitors of human tau fibrillization, sedimentation test. 50% of 110 active. AID 1720. inhibition, % at 100 µM. recombinant tau K18 P301L (four-repeat tau fragment), sedimentation SDS-PAGE densitometry. shares compounds with Tau ThT inhib; in the data active means inhibition above about 40%; inconclusive means no clear call, values can overlap the other calls; inactive means below about 18%
Casp1 catalase: caspase-1 inhibition with catalase present. 30 tested, under 10 active. Potency, µM (titrated, usually from 57.5 µM), actives largely listed as inhibitors. caspase-1 Ac-WEHD-AFC fluorescence rate, catalase buffer. shares compounds with FBPA coupling cs
CASP1 inh CRC: confirmation of allosteric or competitive inhibitors of human caspase-1 | AID 896 | shares compounds with FBPA coupling cs | purified caspase-1, fluorogenic substrate cleavage | 20% of 60 active | Potency, µM (titrated, usually from 57.5 µM), most hits filed as inhibitors
CASP7 inh CRC: confirmation of allosteric or competitive inhibitors of human caspase-7; shares compounds with FBPA coupling cs; recombinant caspase-7, fluorogenic substrate cleavage; Potency, µM (top dose mostly 57.5 µM), usual class: inhibitors; 60 tested, under 10 active; AID 897; active means well fitted inhibition curve with a large enough effect in the main read-out, with a control signal flat, not every such curve was filed as active; inconclusive means small, poorly fitted or top-dose-only effect, or a change in a side signal; inactive means no such curve, though single readings can be large or run the other way
CASP7 redox cys: inhibits caspase-7 in cysteine buffer, redox counter-screen; shares compounds with FBPA coupling cs; caspase-7 enzyme with cysteine, fluorogenic substrate, redox counterscreen; Potency, µM (series often up to 57.5 µM), usual class: inhibitors; 60 tested, under 10 active
CASP7 redox cat: counter-screen for redox active caspase-7 inhibitors: catalase buffer | Caspase-7 Ac-DEVD-AFC fluorescence rate, catalase buffer | shares compounds with FBPA coupling cs | 30 tested, under 10 active | Potency, µM (series often up to 57.5 µM), actives largely listed as inhibitors | AID 909
Casp1 cysteine: counter-screen for redox active caspase-1 inhibitors: cysteine buffer; shares compounds with FBPA coupling cs; recombinant caspase-1, fluorogenic substrate, cysteine buffer; Potency, µM (series often up to 57.5 µM), usual class: inhibitors; 60 tested, under 10 active; AID 929
Hits are given with their value; . = inactive; ? = inconclusive; / = not tested or not shown; [ ] = remark or other dose. Unless noted, the call rests on the fitted dose curve; in most records, active means well fitted inhibition curve with a large enough effect in the main read-out, with a control signal flat; inconclusive means small, poorly fitted or top-dose-only effect, or a change in a side signal; inactive means no such curve, though single readings can be large or run the other way.

SMILES	FBPA coupling cs	Tau FP inhib	Tau ThT inhib	Tau fluor cs	tau fibril sed	others
COc1cccc(Cn2cccc(NC(=O)NC3CCCCC3)c2=O)c1	.	.	.	.	/	Casp1 catalase=.;CASP1 inh CRC=.;CASP7 inh CRC=.;CASP7 redox cys=.;CASP7 redox cat=.;Casp1 cysteine=.
COc1ccc(S(=O)(=O)Nc2ccc(O)c3ccccc23)cc1	.	?	?	?	/	Casp1 catalase=.;CASP1 inh CRC=.;CASP7 inh CRC=.;CASP7 redox cys=.;CASP7 redox cat=.;Casp1 cysteine=.
COc1ccc(C2CC(=O)N3CN(c4ccccc4F)CSC3=C2C#N)cc1OC (stereo not drawn)	.	?	28µM	.	/	Casp1 catalase=.;CASP1 inh CRC=.;CASP7 inh CRC=.;CASP7 redox cys=.;CASP7 redox cat=.;Casp1 cysteine=.
O=C(Nc1ccc(OC(F)(F)F)cc1)Nc1cccc([N+](=O)[O-])c1	.	4.5µM	?	1.8µM[quencher]	.
Cc1[nH]c(=O)c(C#N)cc1-c1ccncc1	.	.	.	.	.
CC(C)(CC(=O)O)CC(=O)Nc1ccccc1Oc1ccccc1	.	.	.	.	/
Cc1cccn2c(=O)c(C(=O)NC(C)c3ccccc3)c(O)nc12 (stereo not drawn)	/	.	.	.	/
Cc1ccccc1CN1C(=O)c2ccccc2S(=O)(=O)c2ccc(C(=O)OCC3CCCO3)cc21 (stereo not drawn)	/	.	.	.	/
CC(=O)Nc1nc(C)c(-c2csc(Nc3ccc(O)cc3)n2)s1	.	.	8.9µM	14µM[quencher]	?	Tau fibril TEM=.
CCOC(=O)c1nn(-c2ccc(C)cc2)c(=O)c2c(N)scc12	-55	?	14µM	?	?
C=CCN1C(=O)/C(=C/c2ccc(OC)cc2)S/C1=N/c1nccs1	.	.	.	.	/
CCOc1ccc(Nc2nc3cc(Cl)c(Cl)cc3nc2-n2nc(C)cc2C)cc1	/	.	.	.	/
O=C1NCCCC2c3cc(O)c4ccccc4c3OC12N1CCCCC1 (stereo not drawn)	-57	?	13µM	?	/	Casp1 catalase=.;CASP1 inh CRC=.;CASP7 inh CRC=.;CASP7 redox cys=.;CASP7 redox cat=.;Casp1 cysteine=.
O=C(Cn1c(=O)c(CNc2ccccc2)cc2cc3c(cc21)OCCO3)Nc1ccccc1Cl	/	?	8.9µM	?	62	Tau fibril TEM=.
CN(c1ccccc1)S(=O)(=O)c1nnc(NC(=O)c2ccccc2)s1	/	.	?	.	/
COC(=O)c1nn(-c2ccc(OC)cc2)c(=O)c2c(N)sc(C)c12	-52	.	?	.	44	Tau fibril TEM=?
Nc1ccc(C(=O)Nc2nc3ccccc3s2)cc1	.	.	.	.	/
O=C(NCc1ccccc1F)C1CCN(c2nnc(-n3cccc3)s2)CC1	/	.	?	.	/
COc1cc2c(cc1OC)CN(C(=O)CSc1nc3[nH]ncc3c(=O)n1-c1ccccc1)CC2	.	.	.	.	/	Casp1 catalase=.;CASP1 inh CRC=.;CASP7 inh CRC=?;CASP7 redox cys=?;CASP7 redox cat=.;Casp1 cysteine=.
CC(=O)Nc1nc(C)c(-c2csc(Nc3cccc([N+](=O)[O-])c3)n2)s1	.	?	?	?	.
O=C(O)CN1C(=O)/C(=C/c2ccc(-c3cccc(Cl)c3)o2)SC1=S	/	/	/	/	.
COCCn1ccc2c(OCC(=O)Nc3ccccc3F)cccc2c1=O	/	.	.	.	/
CCOC(=O)c1nn(-c2ccc(F)cc2)c(=O)c2c(N)scc12	.	.[2.34 µM]	.	.	64
CCOc1ccc(C(=O)NCC(c2ccc3c(c2)OCO3)N2CCN(c3ccccc3F)CC2)cc1 (stereo not drawn)	/	.	?	.	/
CC1(C)C(=O)NC2=C1C(=O)C(=O)c1ccccc12	-76	?	18µM	.	/	CASP1 inh CRC=4µM;CASP7 inh CRC=?;CASP7 redox cys=.;Casp1 cysteine=.
SMILES	FBPA coupling cs	Tau FP inhib	Tau ThT inhib	Tau fluor cs	tau fibril sed	others
CCN(c1ccccc1C)S(=O)(=O)c1nnc(NC(=O)c2ccc(OC)c(OC)c2)s1	/	.	.	.	/
Cc1cc(C)cc(C(=O)N(C)[C@H](Cc2ccc(-c3ccccc3)cc2)C(=O)N[C@@H](Cc2c[nH]c3ccccc23)C(=O)O)c1	.	.	?	.	/	CASP1 inh CRC=?;CASP7 inh CRC=16µM;CASP7 redox cys=16µM;Casp1 cysteine=?
COc1cc2c(cc1OC)C(COc1ccccc1OC)N(C(=O)COc1ccc(Cl)cc1)CC2 (stereo not drawn)	/	.	.	.	/
COC(=O)[C@@H](Cc1c[nH]c2ccccc12)NC(=O)c1ccc2c(c1)OCO2	.	/	/	/	/
COc1cc(/C=N/NC(=O)c2ccc(C)nc2)cc([N+](=O)[O-])c1O	.	.	?	.	/
CN(c1ccccc1)S(=O)(=O)c1nnc(NC(=O)C2CCCCC2)s1	.	?	2.5µM	?	80	Tau fibril TEM=3
O=C(Nc1ccc2c(c1)OCO2)[C@@H]1[C@@H]2C(=O)N(C3CCCCC3)C(=O)[C@@H]2C2c3ccccc3C=CN21 (stereo partly drawn)	-35	.	?	?	/	Casp1 catalase=.;CASP1 inh CRC=.;CASP7 inh CRC=.;CASP7 redox cys=.;CASP7 redox cat=.;Casp1 cysteine=.
CCN1CCN(C(=O)Cn2c(-c3cccs3)cc3ccccc32)CC1	/	.	.	.	/
CCOC(=O)c1nn(-c2ccc(Cl)cc2)c(=O)c2c(N)scc12	/	/	/	/	62
